# Shiga inhibitor – blocks Shiga toxin action in Vero cells. Vero cells, Shiga toxin protein synthesis inhibition reporter. inhibition, % at 38.7 µM. 290,000 compounds, 9.2% hits; in the data active = inhibition mostly above about 28%, no sharp cut-off; inactive = mostly below about 43%; also: 0% is about no effect
# Lassa entry inh – blocks Lassa virus binding to or entry into cells. Lassa virus pseudotype entry inhibition, cell reporter. Potency, µM (top dose mostly 37.9 µM), for the others: top-dose activity change, negative = inhibition, usual class: inhibitors. 300,000 compounds, 1.2% hits; calls by dose curve; tested in HEK293 cells; also: potency is read from the fitted curve at half-maximal effect; % is scaled to controls: 0 for no effect and ±100 for the full control effect; nearly all actives have a fitted effect of over 50% in size
# CHX counter – affects cycloheximide protein synthesis inhibition readout, counter-screen | max response, % | 300,000 compounds, 12% hits | cell reporter, cycloheximide protein synthesis inhibition counterscreen; in the data active = max response mostly above about 13%, no sharp cut-off; inactive = mostly below about 14%; also: read at 38.3 µM for the half of the compounds with a filed dose; 0% is about no effect
# Marburg entry inh – blocks Marburg virus binding to or entry into cells. AID 540276. 300,000 compounds, 1.8% hits. Marburg virus pseudotyped entry inhibition, cell reporter. Potency, µM (highest dose often 37.8 µM), inactives show at the highest dose activity change, negative = inhibition, hits mostly inhibitors; calls by dose curve; tested in HEK293 cells; also: potency is read from the fitted curve at half-maximal effect; % is scaled to controls: 0 for no effect and ±100 for the full control effect
# * marks the source's active call; other numbers are inactive results; ? = inconclusive; / = no result shown; [ ] = remark or other dose. A selection: hits, their analogues and other compounds. The true share with any hit is near 12%.
SMILES,Shiga inhibitor,Lassa entry inh,CHX counter,Marburg entry inh
CCCCNC(=O)C1CCN(c2nc3ccc(C)cc3[nH]2)CC1,/,15%[46.1 µM],/,/
CCOC(=O)C1OC1C(=O)N[C@@H](CC(C)C)C(=O)NCCC(C)C (some centres undefined),-2,/,-5,/
Nc1nc2n(n1)[C@@H](c1cccs1)C[C@H](c1ccc(F)cc1)N2,/,/,/,-1%
CCc1ccc(C(=O)c2cncc(Br)c2)cc1,49*,5%,35*,?
COc1cccc(C(=O)Nc2nnc(-c3cccs3)s2)c1,89*,?,24*,?
O=C(NCc1cccnc1)c1ccc(COc2ccc3c(c2)CCC3)o1,-5,?,5,23µM*
COc1ccccc1-c1csc(Cc2nnc3n2CCCCC3)n1,153*,-1%,46*,-5%
C=CCNC(=S)/N=c1\sccn1C,26,?,15*,-2%
O=C(NC(=S)Nc1ccccc1N1CCCCC1)c1ccco1,-4,-10%,-1,0%
CC(C)OC(=O)c1cc(C(=O)c2cc(Cl)ccc2O)coc1=N,-2,-12%,-6,-17%[46.1 µM]
Cc1ccc(NC(=O)CSc2nnc(COc3ccc(C#N)cc3)n2-c2ccccc2)cc1C,-6,?,-6,7.3µM*
CC1CCC(C(C)C)C(P(=O)(c2ccccc2)c2ccccc2)C1 (centres undefined),37,/,1,/
CCc1ccccc1NC(=O)C(=O)NCCc1sc(-c2cccc(C)c2)nc1C,/,-30%[46.1 µM],/,/
Cc1cc(-c2cn3ccccc3n2)c(C)n1-c1ccccc1,64*,?,48*,?
Cc1cccc(-c2noc(CCCC(=O)NCC3CCCO3)n2)c1 (centres undefined),28,/,-2,-13%[46.1 µM]
O=C(NCCOc1ccc(F)cc1)C1CCN(S(=O)(=O)c2ccccc2)CC1,14,-10%,-5,-4%
O=C(/C=C\c1ccc(-c2cccc([N+](=O)[O-])c2)o1)N1CCOCC1,61*,-4%[46.1 µM],37*,?
Cc1ccc(C(=O)N2CCN(c3ncccn3)CC2)cc1,-2,/,-3,/
CN1C(=O)C2(c3ccccc31)N(C)CC(c1ccccc1)C21SC(=S)N(Cc2ccco2)C1=O (centres undefined),-8,?,1,?
CCOc1ccc(N2C(=O)CS(=O)(=O)C23C(=O)N(Cc2cccc(Cl)c2)c2ccccc23)cc1 (centres undefined),/,-9%[46.1 µM],/,/
C(=N\N1CCN(c2ccccn2)CC1)/c1ccccn1,37*,-3%,49*,27%
C=CCn1cccc(C(=O)Nc2ccc(C)c(C)c2)c1=O,107*,?,45*,?
COc1ccc(CS(=O)(=O)CC(C)(O)c2ccccc2)cc1 (centres undefined),-10,/,-6,/
O=C(CSc1nnc(CNC(=O)c2ccccc2F)n1-c1ccccc1)Nc1ccccc1F,/,-12%[46.1 µM],/,?
Cc1ccc2nc(NC(=O)CSCC(=O)OCC(=O)c3ccccc3)sc2c1,15,5.8µM*,18*,?
SMILES,Shiga inhibitor,Lassa entry inh,CHX counter,Marburg entry inh
Nc1c(Br)cc(Br)c2c1-c1ccc([N+](=O)[O-])cc1C2,/,17%,/,6%
CCCc1ccc(OCc2ccc(C(=O)N3CCSCC3)o2)cc1,156*,?,86*,?
CCOc1ccc(-c2noc(-c3cccnc3)n2)cc1OCC,12,6%,1,10%[46.1 µM]
COc1ccc(Nc2ncnc3sccc23)cc1OC,20,19%[46.1 µM],20,11%[46.1 µM]
CCc1ccc(-c2cc(C)no2)cc1S(=O)(=O)N1CCOc2ccccc21,43,?,13,?
CCCC(CCC)C(=O)Nc1cccc(-c2nc3cccnc3s2)c1,/,-15%[46.1 µM],/,14%[46.1 µM]
CCN1CCN(CC(=O)Nc2nc3ccc(OC)cc3s2)CC1,4,19%,-3,?
CCC(=O)Nc1cccc(C(=O)/C=C/c2cc(Br)ccc2OC)c1,-20,11µM*,-3,?
COc1ccc(/C=C/c2onc(C)c2S(=O)(=O)N2CCC(C(=O)N3CCC(C)CC3)CC2)cc1,-5,?,-4,?
CS(=O)(=O)c1ccccc1C(=O)Nc1ccc(-c2nc3ccccc3[nH]2)cc1,42*,/,19*,/
Cc1cccc(-n2c3nc(=O)n(C)c(=O)c-3cc3c(C)nn(-c4ccccc4)c32)c1C,/,19%[46.1 µM],/,-7%[46.1 µM]
O=C(CCN1CCOCC1)Nc1ccc2c(c1)CCC2,17,6%,12,1%
C/C(N)=C(/C#N)C(=O)COC(=O)CNC(=O)c1ccc(Cl)cc1Cl,68*,/,13*,4%[46.1 µM]
CCOc1ccc2nc(SCC#N)c(C#N)cc2c1,24,-8%,22*,?
CCOC(=O)C(=O)Nc1nc(-c2ccc3c(c2)CCN3C(=O)C2CC2)c(C)s1,47,29%[46.1 µM],20*,11%[46.1 µM]
O=C(CSc1ccc(-c2cccc([N+](=O)[O-])c2)nn1)NCc1ccccc1,-5,-21%,-2,-3%[46.1 µM]
COCCNC(=O)/C(C#N)=C/c1ccc(O)cc1,32,/,19*,2%
Cc1ccc(C(=O)NC2CCCCCC2)cc1N1CCCC1=O,14,?,23*,6%[46.1 µM]
COc1cc(C(=S)N2CCOCC2)ccc1OS(=O)(=O)c1ccccc1[N+](=O)[O-],-12,-1%,11,16%[46.1 µM]
Cc1cccc(OCCn2c(SCC(=O)O)nc3ccccc32)c1,/,1%[46.1 µM],/,/
COc1cc(/C=C(\C#N)C(=O)Nc2cccnc2)ccc1OC(C)C,-7,-4%,-3,?
COc1ccc(C(=O)Nc2ccc(C3CC3(Cl)Cl)cc2)cc1 (centres undefined),32,-1%[46.1 µM],21*,?
CCOC(=O)CNC(=O)N1CCCC(CNS(=O)(=O)Cc2ccccc2)C1 (centres undefined),-5,/,-1,/
Cc1cc(NC(=O)CCC(=O)N(CC(=O)NCC2CCCO2)c2ccc(F)c(Cl)c2)no1 (centres undefined),-15,-8%[46.1 µM],-3,4%[46.1 µM]
Cc1cccc(NC(=O)c2c(C)nn(-c3ccccc3)c2Cl)c1,113*,14%,47*,-16%[46.1 µM]
SMILES,Shiga inhibitor,Lassa entry inh,CHX counter,Marburg entry inh
O=C(Cc1ccccc1F)c1ccc(O)cc1O,21,-17%,10,-3%[46.1 µM]
O=C(CCN1CCOCC1)NC12CC3CC(CC(C3)C1)C2,-6,/,0,/
S=C(Nc1ccccc1)Nc1nccs1,99*,15µM*,29*,14µM*
O=C(O)c1ccc(N=Nc2c(O)[nH]c3cc(Cl)ccc23)cc1,67*,/,36*,0%
Clc1ccc(C[n+]2csc3ccccc32)cc1,43*,4%,19*,13%
c1ccc(Nc2nc(N3CCCCC3)nc(N3CCNCC3)n2)cc1,3,?,-7,7.3µM*
CC(C)c1ccc(OCc2cccc(C(=O)N/N=C/c3cccnc3)c2)cc1,164*,?,133*,1.4µM*
COc1ccc2c(c1OC)C(=O)N1C2SC[C@H]1C(=O)NC1CCCC1 (some centres undefined),12,/,-2,/
O=C(NC(=S)NC1CCCCC1)c1ccc(F)cc1,117*,?,48*,?
N/C(=N\OC(=O)c1cc(Cl)ccc1Cl)c1cccnc1,56,?,34*,?
O=C(CCc1c[nH]c2ccccc12)NCc1ccc2c(c1)OCO2,-11,?,2,-6%
Cc1c(NC(=O)c2ccc(-c3cccc([N+](=O)[O-])c3)o2)cccc1-c1nc2cc(Cl)ccc2o1,/,23%[46.1 µM],/,30%[46.1 µM]
CCCCC(=O)Nc1cccc(-c2csc(-c3ccccc3)n2)c1,61*,?,12,?
Cc1ccccc1Nc1ncnc2c1cnn2-c1ccccc1,70*,/,48*,/
Cn1c(SCC(=O)Nc2ccccc2)nc2ccccc2c1=O,4,?,-3,4µM*
Cc1cc(=O)oc2cc(OCC(=O)N/N=C/c3ccccc3[N+](=O)[O-])ccc12,4,-1%,0,?
O=C(Nc1cccc(-c2cn3c(n2)SCC3)c1)c1ccc(Br)o1,29,-6%[46.1 µM],17,7%[46.1 µM]

# Bioassay records: PubChem BioAssay, National Center for Advancing Translational Sciences (NCATS)
